The nature of assay [1]: ATG_PPRE_CIS: Attagene CIS-FACTORIAL HepG2 Assay for human Peroxisome Proliferator-activated Response Element (PPRE) (AID 2282958). Conditions: HepG2 PPRE cis-element reporter, Attagene transcription factor profiling; actives raise or lower the signal. The gist of the method:
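HepG2, transient MRTU transfection (cis promoter elements, endogenous TFs). 24 h dosing. RNA → oligo(dT) RT → PCR → 6-FAM primer extension → HpaI digest → CE. Bidirectional fit vs DMSO.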

Assay [2] can be described thus: ATG_RORE_CIS: Attagene CIS-FACTORIAL HepG2 Assay for human RAR-related Orphan Receptor Element (RORE) (AID 2282959). Particulars: HepG2 Attagene cis-factorial RORE reporter, mRNA; actives raise or lower the signal. The method in brief:
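Transient MRTU transfection of human HepG2 liver cells (FuGene 6); 24 h compound exposure; TriZol RNA, oligo(dT) RT, PCR, FAM labeling, HpaI cut, CE fragment analysis. DMSO = negative control/baseline.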

Assay [3] is described as follows: ATG_Sox_CIS: Attagene CIS-FACTORIAL HepG2 Assay for human SRY-box transcription factor (SOX) (AID 2282960). Conditions: HepG2 Attagene cis-factorial SOX reporter, mRNA; actives raise or lower the signal. The gist of the method: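 Endogenous factor activity in human liver HepG2 cells carrying transfected cis-regulated reporter units. RNA taken 24 h post-dose, reverse-transcribed, PCR-amplified and sized by capillary electrophoresis. Gain or loss of signal fitted relative to DMSO.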

The target of assay [4] is Transcription factor Sp1 (Homo sapiens) (UniProt P08047). The experiment in a line: ATG_Sp1_CIS: Attagene CIS-FACTORIAL HepG2 Assay for human Specificity Protein 1 (Sp1) (AID 2282961). Conditions: HepG2 Sp1 cis-reporter transcription, actives raise or lower the signal. The gist of the method:
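Transient MRTU-transfected HepG2, 24 h compound exposure. Total RNA → oligo(dT) RT → PCR of reporter → 6-FAM primer extension → HpaI digest → CE. Endpoint fitted both directions vs DMSO.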

Assay [5] is described as follows: ATG_SREBP_CIS: Attagene CIS-FACTORIAL HepG2 Assay for human Sterol Regulatory Element Binding (SREBP) (AID 2282962). Conditions: HepG2 Attagene cis-factorial SREBP reporter, mRNA; actives raise or lower the signal. The gist of the method: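 Transfected HepG2 (cis-regulated reporter library, endogenous TFs) → compound 24 h → total RNA → oligo(dT) RT → reporter-specific PCR → FAM primer extension, HpaI cut → CE fluorescence. Fit bidirectional vs DMSO.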

Assay [6] can be described thus: ATG_TA_CIS: Attagene CIS-FACTORIAL HepG2 Assay for human TA Basal Promoter (AID 2282964). Conditions: HepG2 Attagene CIS-factorial TA basal promoter reporter; actives raise or lower the signal. The method in brief: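 Multiplexed mRNA reporter assay, HepG2, 24 h. Reporter cDNA amplified, 6-FAM primer-extended, HpaI-cut, CE-sized; DMSO = negative control and baseline.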

Assay [7] in a line: ATG_TCF_b_cat_CIS: Attagene CIS-FACTORIAL HepG2 Assay for human T-Cell-Factor with beta-catenin (TCF/b-cat) (AID 2282965). Particulars: HepG2 TCF/beta-catenin cis-reporter transcription, actives raise or lower the signal. The method in brief:
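Endogenous transcription factor activity is captured through cis-promoter reporter constructs transiently introduced into human HepG2 liver cells. Induced reporter mRNA is measured after 24 h and fitted bidirectionally relative to DMSO.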

The nature of assay [8]: ATG_TGFb_CIS: Attagene CIS-FACTORIAL HepG2 Assay for human Transforming Growth Factor (TGF) (AID 2282967). Particulars: HepG2 Attagene CIS TGFb reporter, mRNA transcription; actives raise or lower the signal. The method in brief:
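Transcript-level reporter readout: HepG2 transfectants, 24 h exposure, RNA to cDNA, reporter-specific PCR, fluorescent primer extension, capillary sizing against ROX standards. Gain- or loss-of-signal relative to DMSO.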

A short description of assay [9]: ATG_VDRE_CIS: Attagene CIS-FACTORIAL HepG2 Assay for human Vitamin D Receptor Element (VDRE) (AID 2282968). Conditions: HepG2 VDRE cis-reporter transcription, actives raise or lower the signal. The gist of the method: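 In transiently transfected HepG2 liver cells, gain or loss of reporter mRNA after 24 h exposure is scored relative to DMSO, using fluorescence detection by capillary electrophoresis of RT-PCR products.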

Assay [10] has as its target Estrogen receptor (Homo sapiens) (UniProt P03372). Description: ATG_ERa_TRANS: Attagene TRANS-FACTORIAL HepG2 Assay for human Estrogen Receptor alpha (ERa) (AID 2282970; active = hit-call score of the fitted dose curve at least 0.9, where 1 is the maximum). Particulars: HepG2 Attagene TRANS ERa GAL4 reporter, mRNA. The gist of the method:
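HepG2 cells transiently transfected with multiplexed GAL4-UAS reporter units read out chimeric NR-Gal4 activity. After 24 h compound exposure, reporter mRNA was quantified by RT-PCR, 6-FAM labeling, HpaI digestion and capillary electrophoresis, relative to DMSO.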

Assay [11] deals with X-box-binding protein 1 (Homo sapiens) (UniProt P17861). Description: ATG_Xbp1_CIS: Attagene CIS-FACTORIAL HepG2 Assay for human X-box Binding Protein 1 (XBP1) (AID 2282972). Particulars: HepG2 XBP1 cis-element reporter, Attagene multiplex; actives raise or lower the signal. The method in brief:
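HepG2, transient MRTU transfection (cis-promoter driven), 24 h compound exposure. Total RNA → oligo(dT) RT → PCR → 6-FAM labeling → HpaI cut → CE. Bidirectional fit vs DMSO.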

Assay [12] is described as follows: ATG_M_19_TRANS: Attagene TRANS-FACTORIAL HepG2 Assay for M19 Transcription Factor (Internal Marker) (AID 2282974; active = hit-call score of the fitted dose curve at least 0.9, where 1 is the maximum). Particulars: HepG2 Attagene TRANS-FACTORIAL M19 internal marker reporter. The method in brief:
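Fluorescence of 6-FAM-labelled reporter cDNA fragments, separated by capillary electrophoresis, served as the readout. These derived from HepG2 cells carrying transfected GAL4-UAS reporter units after 24 h dosing, with DMSO as negative control.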

Assay [13] is described as follows: ATG_GAL4_TRANS: Attagene TRANS-FACTORIAL HepG2 Assay for GAL4 (Internal Marker) (AID 2282976; active = hit-call score of the fitted dose curve at least 0.9, where 1 is the maximum). Particulars: HepG2 Attagene TRANS GAL4 internal marker reporter. The gist of the method:
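Background-control readout: GAL4-UAS reporter transcript in transiently transfected HepG2 cells after 24 h compound exposure. Measured by RT-PCR, 6-FAM primer extension, HpaI digest and capillary electrophoresis; gain-of-signal fit versus DMSO.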

Assay [14] in a line: ATG_TAL_CIS: Attagene CIS-FACTORIAL HepG2 Assay for human TAL Basal Promoter (AID 2282966).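 Note: background control endpoint measuring basal TAL promoter reporter mRNA not a specific factor.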 Conditions: HepG2 Attagene cis-factorial TAL promoter reporter; actives raise or lower the signal. The method in brief:
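HepG2 cells transiently transfected with multiplexed cis-promoter reporter units, dosed 24 h. Reporter mRNA quantified by RT-PCR, 6-FAM labelling, HpaI digestion and capillary electrophoresis; TAL basal promoter serves as background control, fitted bidirectionally versus DMSO.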

Assay [15] deals with Nuclear receptor subfamily 1 group I member 3 (Homo sapiens) (UniProt Q14994). Description: ATG_CAR_TRANS: Attagene TRANS-FACTORIAL HepG2 Assay for human Constitutive Androstane Receptor (CAR) (AID 2282969; active = hit-call score of the fitted dose curve at least 0.9, where 1 is the maximum;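 note: activators raise reporter mRNA above DMSO so AC50 marks induction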). Particulars: HepG2 Attagene TRANS-FACTORIAL CAR reporter. The gist of the method: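 Readout is reporter mRNA induction, quantified by fluorescent primer extension and capillary electrophoresis after RT-PCR. Cells were HepG2 transiently carrying chimeric NR-Gal4 constructs with GAL4-UAS reporters, treated for 24 h; activity scored upward from DMSO.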

For assay [16], the target named is Glucocorticoid receptor (Homo sapiens) (UniProt P04150). The experiment in a line: ATG_GR_TRANS: Attagene TRANS-FACTORIAL HepG2 Assay for human Glucocorticoid Receptor (GR) (AID 2282978; active = hit-call score of the fitted dose curve at least 0.9, where 1 is the maximum;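 note: activators score as hits since higher reporter transcript over DMSO is fitted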). Conditions: HepG2 Attagene TRANS GR reporter, mRNA transcription. The method in brief: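 Fluorescent capillary-electrophoresis quantitation of reporter mRNA is the readout, taken 24 h after dosing human HepG2 cells carrying transiently transfected GAL4-UAS reporter units activated by chimeric NR-GAL4 fusions; activity scored as induction over DMSO.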

In assay [17] the target is Bile acid receptor (Homo sapiens) (UniProt Q96RI1). Description: ATG_FXR_TRANS: Attagene TRANS-FACTORIAL HepG2 Assay for Farnesoid X Receptor (FXR) (AID 2282979; active = hit-call score of the fitted dose curve at least 0.9, where 1 is the maximum;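 note: hits raise reporter mRNA above DMSO so AC50 marks FXR activation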). Conditions: HepG2 Attagene TRANS FXR-GAL4 reporter transcription. The method in brief:
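HepG2 cells were transiently transfected with GAL4-UAS reporters driven by chimeric NR-Gal4 proteins and dosed for 24 h. Reporter mRNA was quantified by RT-PCR, fluorescent labelling, HpaI digestion and capillary electrophoresis, with gain of signal scored versus DMSO.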

For assay [18], the target named is Signal transducer and activator of transcription 3 (Homo sapiens) (UniProt P40763). Description: ATG_STAT3_CIS: Attagene CIS-FACTORIAL HepG2 Assay for human Signal Transducer and Activator of Transcription 3 (STAT3) (AID 2282963). Particulars: HepG2, Attagene cis-factorial STAT3 reporter transcription; actives raise or lower the signal. The gist of the method:
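After a 24 h compound incubation, total RNA from MRTU-transfected HepG2 cells was converted to cDNA and reporter sequences PCR-amplified, labelled and profiled by capillary electrophoresis. Gain and loss of signal were referenced to DMSO.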

The target in assay [19] is Steroid hormone receptor ERR1 (Homo sapiens) (UniProt P11474). Description: ATG_ERRa_TRANS: Attagene TRANS-FACTORIAL HepG2 Assay for human Estrogen-Related Receptor alpha (ERRa) (AID 2282971; active = hit-call score of the fitted dose curve at least 0.9, where 1 is the maximum). Conditions: HepG2 Attagene TRANS reporter, ERRa transactivation. The gist of the method:
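HepG2 cells transiently transfected with GAL4-UAS reporter units and chimeric NR-Gal4 constructs; after 24 hour compound incubation, reporter mRNA quantified by RT-PCR, fluorescent labelling and capillary electrophoresis, gain of signal versus DMSO.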

Inconclusive results are not listed. Calls of active or inactive are those of the source. Rule for the calls, unless noted: active = hit-call score of the fitted dose curve at least 0.9, where 1 is the maximum; inactive = score below 0.9.

Estrogen receptor (Homo sapiens), sequence (P03372 whole entry, looked up, the tested form may be a part): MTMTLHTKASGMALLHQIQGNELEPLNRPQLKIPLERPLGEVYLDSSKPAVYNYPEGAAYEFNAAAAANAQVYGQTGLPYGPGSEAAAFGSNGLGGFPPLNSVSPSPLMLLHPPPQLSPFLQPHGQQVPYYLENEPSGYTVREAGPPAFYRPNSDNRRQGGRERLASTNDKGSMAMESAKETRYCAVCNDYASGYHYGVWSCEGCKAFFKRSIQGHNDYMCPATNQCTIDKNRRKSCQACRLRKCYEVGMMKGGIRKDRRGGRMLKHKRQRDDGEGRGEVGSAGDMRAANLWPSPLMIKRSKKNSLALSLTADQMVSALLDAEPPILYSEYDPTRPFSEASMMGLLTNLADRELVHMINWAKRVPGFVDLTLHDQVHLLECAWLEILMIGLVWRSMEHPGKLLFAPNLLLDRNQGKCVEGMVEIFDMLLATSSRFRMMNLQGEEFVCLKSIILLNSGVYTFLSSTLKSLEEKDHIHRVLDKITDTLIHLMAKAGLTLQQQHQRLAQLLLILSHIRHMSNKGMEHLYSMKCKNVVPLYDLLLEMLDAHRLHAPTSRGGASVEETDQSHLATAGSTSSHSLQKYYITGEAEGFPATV
Nuclear receptor subfamily 1 group I member 3 (Homo sapiens), sequence (Q14994 whole entry, looked up, the tested form may be a part): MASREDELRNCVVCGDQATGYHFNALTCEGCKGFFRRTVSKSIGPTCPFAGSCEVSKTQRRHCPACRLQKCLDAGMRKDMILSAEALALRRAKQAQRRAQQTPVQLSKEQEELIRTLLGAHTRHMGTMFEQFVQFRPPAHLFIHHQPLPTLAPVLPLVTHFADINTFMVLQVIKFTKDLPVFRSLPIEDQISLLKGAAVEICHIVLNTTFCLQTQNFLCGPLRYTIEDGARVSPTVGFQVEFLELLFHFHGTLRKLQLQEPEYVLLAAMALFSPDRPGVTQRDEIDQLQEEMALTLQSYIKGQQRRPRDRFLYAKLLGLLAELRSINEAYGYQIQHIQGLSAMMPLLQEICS
Signal transducer and activator of transcription 3 (Homo sapiens), sequence (P40763 whole entry, looked up): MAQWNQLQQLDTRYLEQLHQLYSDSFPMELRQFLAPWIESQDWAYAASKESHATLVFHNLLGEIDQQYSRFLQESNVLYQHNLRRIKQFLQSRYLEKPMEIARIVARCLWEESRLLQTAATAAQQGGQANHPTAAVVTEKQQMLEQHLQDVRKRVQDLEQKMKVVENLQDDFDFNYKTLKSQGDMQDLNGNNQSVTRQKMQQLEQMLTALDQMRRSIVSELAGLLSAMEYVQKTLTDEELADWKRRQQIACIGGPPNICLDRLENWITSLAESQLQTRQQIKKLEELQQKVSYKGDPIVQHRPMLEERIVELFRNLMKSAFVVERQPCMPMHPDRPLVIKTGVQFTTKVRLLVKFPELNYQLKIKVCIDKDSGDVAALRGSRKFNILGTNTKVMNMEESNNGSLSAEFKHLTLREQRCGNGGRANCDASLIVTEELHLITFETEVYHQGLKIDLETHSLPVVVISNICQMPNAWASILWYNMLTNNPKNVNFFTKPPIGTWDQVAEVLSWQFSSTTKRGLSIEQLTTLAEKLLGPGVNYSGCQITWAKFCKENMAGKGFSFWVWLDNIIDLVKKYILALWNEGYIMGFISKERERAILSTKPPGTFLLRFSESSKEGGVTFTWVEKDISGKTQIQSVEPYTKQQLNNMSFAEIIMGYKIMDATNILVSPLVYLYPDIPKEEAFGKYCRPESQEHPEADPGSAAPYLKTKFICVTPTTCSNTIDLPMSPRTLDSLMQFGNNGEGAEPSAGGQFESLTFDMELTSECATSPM
Transcription factor Sp1 (Homo sapiens), sequence (P08047 whole entry, looked up): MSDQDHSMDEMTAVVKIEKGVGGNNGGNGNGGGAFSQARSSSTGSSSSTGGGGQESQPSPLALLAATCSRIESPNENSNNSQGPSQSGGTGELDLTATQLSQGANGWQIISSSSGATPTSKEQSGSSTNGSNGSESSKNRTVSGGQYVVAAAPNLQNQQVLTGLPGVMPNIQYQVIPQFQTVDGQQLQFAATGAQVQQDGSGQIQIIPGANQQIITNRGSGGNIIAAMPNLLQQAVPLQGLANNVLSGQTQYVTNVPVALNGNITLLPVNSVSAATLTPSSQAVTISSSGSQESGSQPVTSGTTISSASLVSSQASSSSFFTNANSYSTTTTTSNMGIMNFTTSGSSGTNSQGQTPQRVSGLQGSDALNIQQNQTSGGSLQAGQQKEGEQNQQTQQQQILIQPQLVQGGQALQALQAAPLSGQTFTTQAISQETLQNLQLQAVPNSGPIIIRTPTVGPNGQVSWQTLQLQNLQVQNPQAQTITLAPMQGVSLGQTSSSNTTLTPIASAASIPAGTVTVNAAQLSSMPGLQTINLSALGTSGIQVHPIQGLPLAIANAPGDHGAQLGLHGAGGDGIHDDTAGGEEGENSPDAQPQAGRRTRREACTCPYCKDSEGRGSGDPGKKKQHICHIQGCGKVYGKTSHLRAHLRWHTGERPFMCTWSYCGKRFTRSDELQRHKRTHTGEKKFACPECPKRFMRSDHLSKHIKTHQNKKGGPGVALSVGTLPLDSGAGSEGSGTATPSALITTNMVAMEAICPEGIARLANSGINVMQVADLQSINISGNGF
X-box-binding protein 1 (Homo sapiens), sequence (P17861 whole entry, looked up): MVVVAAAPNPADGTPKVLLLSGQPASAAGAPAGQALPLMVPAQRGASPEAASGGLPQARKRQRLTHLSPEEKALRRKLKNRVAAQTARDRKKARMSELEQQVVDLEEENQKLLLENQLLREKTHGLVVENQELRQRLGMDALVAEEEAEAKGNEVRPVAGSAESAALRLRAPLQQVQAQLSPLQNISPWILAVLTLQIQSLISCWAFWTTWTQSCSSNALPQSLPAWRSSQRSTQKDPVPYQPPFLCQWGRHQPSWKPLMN
Bile acid receptor (Homo sapiens), sequence (Q96RI1 whole entry, looked up, the tested form may be a part): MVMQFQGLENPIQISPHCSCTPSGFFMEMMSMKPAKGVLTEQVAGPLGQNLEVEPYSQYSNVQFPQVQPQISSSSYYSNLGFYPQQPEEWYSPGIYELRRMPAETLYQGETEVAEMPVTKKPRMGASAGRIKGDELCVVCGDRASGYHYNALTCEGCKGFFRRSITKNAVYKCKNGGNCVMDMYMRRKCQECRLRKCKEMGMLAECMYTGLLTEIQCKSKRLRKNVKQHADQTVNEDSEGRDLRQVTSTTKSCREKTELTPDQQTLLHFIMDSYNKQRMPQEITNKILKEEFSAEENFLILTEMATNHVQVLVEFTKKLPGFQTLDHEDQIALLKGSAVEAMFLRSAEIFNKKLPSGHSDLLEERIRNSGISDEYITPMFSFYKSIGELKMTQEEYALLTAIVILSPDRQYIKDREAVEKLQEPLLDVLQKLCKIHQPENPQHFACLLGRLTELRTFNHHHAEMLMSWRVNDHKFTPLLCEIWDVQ
Steroid hormone receptor ERR1 (Homo sapiens), sequence (P11474 whole entry, looked up, the tested form may be a part): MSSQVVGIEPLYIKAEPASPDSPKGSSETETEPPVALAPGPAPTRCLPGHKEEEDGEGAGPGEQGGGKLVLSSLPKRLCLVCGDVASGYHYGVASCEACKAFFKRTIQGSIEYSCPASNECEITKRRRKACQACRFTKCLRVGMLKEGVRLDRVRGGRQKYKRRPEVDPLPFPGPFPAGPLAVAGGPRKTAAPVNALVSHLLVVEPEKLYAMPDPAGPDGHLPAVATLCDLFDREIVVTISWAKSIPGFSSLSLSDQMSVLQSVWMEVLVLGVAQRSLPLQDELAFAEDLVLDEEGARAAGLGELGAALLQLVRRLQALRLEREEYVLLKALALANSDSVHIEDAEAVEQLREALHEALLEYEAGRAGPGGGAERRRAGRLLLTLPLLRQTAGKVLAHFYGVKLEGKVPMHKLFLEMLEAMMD
Glucocorticoid receptor (Homo sapiens), sequence (P04150 whole entry, looked up, the tested form may be a part): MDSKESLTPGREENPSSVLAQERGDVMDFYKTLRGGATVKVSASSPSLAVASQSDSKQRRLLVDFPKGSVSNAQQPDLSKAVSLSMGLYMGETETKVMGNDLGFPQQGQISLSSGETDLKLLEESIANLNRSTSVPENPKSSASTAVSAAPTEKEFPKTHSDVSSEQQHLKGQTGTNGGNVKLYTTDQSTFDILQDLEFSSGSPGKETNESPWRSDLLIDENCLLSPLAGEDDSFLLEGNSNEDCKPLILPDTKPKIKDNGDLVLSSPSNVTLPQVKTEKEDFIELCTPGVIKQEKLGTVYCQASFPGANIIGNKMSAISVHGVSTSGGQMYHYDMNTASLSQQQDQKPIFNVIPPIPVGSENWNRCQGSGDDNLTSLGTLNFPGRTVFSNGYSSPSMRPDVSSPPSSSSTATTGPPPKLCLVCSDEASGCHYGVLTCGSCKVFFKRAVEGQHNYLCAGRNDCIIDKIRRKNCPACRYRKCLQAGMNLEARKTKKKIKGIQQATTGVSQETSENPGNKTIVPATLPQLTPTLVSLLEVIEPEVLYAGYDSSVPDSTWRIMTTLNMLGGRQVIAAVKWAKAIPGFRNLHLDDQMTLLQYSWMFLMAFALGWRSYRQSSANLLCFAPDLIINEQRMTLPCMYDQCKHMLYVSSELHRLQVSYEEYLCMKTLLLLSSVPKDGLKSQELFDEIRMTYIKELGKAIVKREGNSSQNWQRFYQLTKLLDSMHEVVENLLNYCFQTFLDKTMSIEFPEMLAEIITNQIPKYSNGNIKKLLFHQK

As for `CCCCCCCCSC(=O)Oc1cc(Cl)nnc1-c1ccccc1`, the result in [1], in assay [2], in assay [3], in assay [4], in assay [5] and in [10] was inactive. Besides, the compound was classed as inactive in assay [11], in assay [12] and in [13]. Moreover, the half-maximal activity concentration (AC50) in assay [6] was 124 µM (active); in assay [7], 170 µM (active); in assay [8], 152 µM (active); in assay [9], 100 µM (active).
With `ClC1=C(Cl)[C@]2(Cl)[C@H]3[C@H]([C@H]4C=C[C@H]3C4)[C@@]1(Cl)C2(Cl)Cl`, the outcome in [1], in assay [2], in assay [4], in [5], in assay [6] and in [7] was inactive. In addition, the outcome in assay [14], in assay [8], in [9], in [15], in [11] and in assay [12] was inactive. The call in [16] was inactive. Besides, in assay [10], the AC50 is 8.38 µM (active).
For the compound `CC(=[OH+])/C=C(/C)[O-].CC(=[OH+])/C=C(/C)[O-].CC(=[OH+])/C=C(/C)[O-].[Al]`, the outcome in assay [1], in [2], in assay [3], in assay [4], in assay [5] and in assay [7] was inactive. The compound was classed as inactive in assay [8], in assay [9], in assay [11], in assay [12] and in assay [13].
Regarding `C=CC(=O)OCCCCCC(C)C`, the compound was called inactive in assay [1], in [2], in assay [3], in [4], in [5] and in assay [7]. The compound was called inactive in [14], in assay [8], in [9], in assay [11], in assay [12] and in assay [13]. Also, the call in assay [17] was inactive.
`COc1cc(OC)nc(NC(=O)NS(=O)(=O)c2ncccc2C(=O)N(C)C)n1`: the compound was called inactive in [1], in assay [2], in [4], in [5], in [18] and in assay [6]. In addition, the call in assay [7], in [14], in assay [8], in assay [9], in [15] and in [11] was inactive. Further, the outcome in [13] was inactive. Moreover, the AC50 in assay [10] was 77.8 µM (active).
Turning to `O=C(CCl)CCl`, the compound was called inactive in [1], in assay [2], in [18], in [8] and in assay [10]. The AC50 in [4] is 33.4 µM (active); in assay [5], 46 µM (active); in assay [7] it was 23.4 µM (active); in [9], 45.4 µM (active); in assay [11], 48.1 µM (active).
For `CC(C)(c1ccccc1)c1ccc(O)c(C(C)(C)c2ccccc2)c1`, the AC50 in [1] is 3.04 µM (active); in [4], 7.78 µM (active); in [5], 4.24 µM (active); in assay [9] it was 0.702 µM (active); in assay [10], 5.55 µM (active); in assay [11] it was 10.1 µM (active). For the same compound, the compound was called inactive in assay [2], in assay [7], in assay [8], in assay [15], in assay [12] and in assay [17].
As for `CCOC(=O)CP(=O)(OCC)OCC`, the outcome in assay [1], in assay [2], in assay [4], in assay [5], in [18] and in assay [6] was inactive. The outcome in assay [7], in assay [14], in assay [8], in assay [19], in [11] and in assay [12] was inactive. The compound was classed as inactive in assay [13].
`CC(C)c1cccc(C(C)C)c1O`: the result in assay [1], in assay [2], in [3], in assay [4], in assay [5] and in assay [7] was inactive. Also, the result in assay [14], in assay [8], in assay [9], in assay [15], in assay [10] and in assay [11] was inactive. Further, the call in [12] was inactive.
On to `COc1ccc(OC)c(C=O)c1`, for which the outcome in assay [1], in assay [2], in assay [3], in assay [4], in [5] and in assay [6] was inactive. Besides, the call in assay [7], in assay [8], in assay [9], in [11], in assay [12] and in [13] was inactive.

(Values after PubChem BioAssay (EPA / NIEHS).)
